In PubChem BioAssay (NCI) one finds growth data, which are given here for seven compounds.

This is part of a sample that, as a whole, favours compounds with a hit. Of some 83,000 tested, about 20% had one in any assay.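 Single-concentration screen, 48 h exposure, 96-well plates. Endpoint: percent growth. Below 10 = active.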 Values without a mark were called inactive. Calls of active or inactive are those of the source.

Common to all, as to assay: NCI-60 one-dose screen, 48 h (100 = growth as untreated, 0 = no growth, -100 = all killed)
For one experiment, the system named is SK-MEL-2 melanoma. Particulars: 10 µM unless noted.
In another experiment the test system is EKVX NSCLC. Particulars: 10 µM unless noted.
For a further experiment, the system named is SN12C renal. Particulars: 10 µM unless noted.
For the next experiment, the system named is UO-31 renal. As to conditions: 10 µM unless noted.
A further experiment relates to TK-10 renal. Particulars: 10 µM unless noted.
Another experiment deals with ACHN renal. Particulars: 10 µM unless noted.
A further experiment deals with CAKI-1 renal. As to conditions: 10 µM.
Another experiment concerns A498 renal. As to conditions: 10 µM unless noted.
The next experiment concerns CCRF-CEM leukemia. Particulars: 10 µM unless noted.
The test system of a further experiment is MOLT-4 leukemia. As to conditions: 10 µM unless noted.
Another experiment concerns SR leukemia. As to conditions: 10 µM unless noted.
Another experiment deals with RPMI-8226 leukemia. As to conditions: 10 µM unless noted.
The test system of another experiment is OVCAR-8 ovarian. As to conditions: 10 µM unless noted.
Another experiment relates to OVCAR-5 ovarian. Particulars: 10 µM unless noted.
The next experiment relates to OVCAR-4 ovarian. As to conditions: 10 µM unless noted.
The subject of the next experiment is SK-OV-3 ovarian. As to conditions: 10 µM unless noted.
In a further experiment the test system is IGROV1 ovarian. As to conditions: 10 µM unless noted.
For another experiment, the system named is OVCAR-3 ovarian. Particulars: 10 µM unless noted.
Another experiment concerns HS 578T breast. Particulars: 10 µM unless noted.
A further experiment concerns NCI/ADR-RES ovarian. As to conditions: 10 µM unless noted.

`O=C(NCCCNc1cc(-c2cn(-c3ccccc3)nc2-c2cccc(O)c2)ccn1)Nc1ccc(F)cc1`: the growth is -4.51% (active) with SK-MEL-2 melanoma; 33.8% with EKVX NSCLC; 31.1% in the experiment on SN12C renal; 6.93% (active) in the experiment with UO-31 renal; 65% in the experiment on TK-10 renal; 24.8% with ACHN renal. The growth was 12.8% in the experiment with CAKI-1 renal; -6.39% (active) with A498 renal; 11% in the experiment with CCRF-CEM leukemia; 4.57% (active) in the experiment with MOLT-4 leukemia; 17.4% with SR leukemia; -31.1% (active) with RPMI-8226 leukemia. The growth in the experiment on OVCAR-8 ovarian is 21.2%; in the experiment with OVCAR-5 ovarian it was 37.8%; with OVCAR-4 ovarian, 30.9%; with SK-OV-3 ovarian, 31.5%; with IGROV1 ovarian it was 19.2%; in the experiment with OVCAR-3 ovarian it was 28.4%. Besides, the figures for the growth in the experiment on HS 578T breast and with NCI/ADR-RES ovarian were -21.4% (active) and 20.9%, respectively.
As for `Oc1ccc(CSc2nnc(-c3ccccc3)o2)c2cccnc12`, the growth in the experiment with SK-MEL-2 melanoma was 35.4%; in the experiment on EKVX NSCLC, 33.1%; in the experiment with SN12C renal, 32.1%; in the experiment on UO-31 renal, 1.52% (active); in the experiment with TK-10 renal, 28.6%; with ACHN renal, 10.4%. The growth in the experiment on CAKI-1 renal is 16.6%; in the experiment on A498 renal it was 70.7%; in the experiment on CCRF-CEM leukemia, 10%; in the experiment on MOLT-4 leukemia, 14.4%; in the experiment with SR leukemia, 36.8%; with RPMI-8226 leukemia, 14.1%. Further, the growth in the experiment on OVCAR-8 ovarian is 17.5%; in the experiment with OVCAR-5 ovarian, 74%; in the experiment on OVCAR-4 ovarian, 16.5%; with SK-OV-3 ovarian, 10.8%; with IGROV1 ovarian it was 18.5%; in the experiment on OVCAR-3 ovarian, 28.2%. Also, the values for the growth with HS 578T breast and in the experiment with NCI/ADR-RES ovarian were -3.94% (active) and 11.1%, respectively.
With `O=C1[C@H]2Cc3c([nH]c4ccccc34)[C@@H](c3ccc(Cl)cc3)N2C(=O)CN1C1CCN(Cc2c(Cl)cccc2Cl)CC1`, the growth in the experiment with SK-MEL-2 melanoma is 102%; with EKVX NSCLC, 78.6%; in the experiment with SN12C renal it was 81.3%; in the experiment on UO-31 renal it was 2.51% (active); in the experiment with TK-10 renal, 107%; with ACHN renal it was -33.8% (active). In addition, the growth in the experiment with CAKI-1 renal is 54.6%; in the experiment on A498 renal, 111%; with CCRF-CEM leukemia it was 65.8%; in the experiment on MOLT-4 leukemia it was 97.3%; in the experiment with SR leukemia it was 29.8%; in the experiment with RPMI-8226 leukemia, 88.4%. Moreover, the growth was 89.2% with OVCAR-8 ovarian; 98.1% in the experiment on OVCAR-5 ovarian; 87.1% in the experiment with OVCAR-4 ovarian; 108% in the experiment on SK-OV-3 ovarian; -44.1% (active) with IGROV1 ovarian; 100% with OVCAR-3 ovarian. The growth in the experiment with HS 578T breast was 88.2%; in the experiment on NCI/ADR-RES ovarian it was 81.5%.
For the compound `CCN(CC)CCCC(C)NCC(=O)NC(c1ccc2c(c1)OCO2)c1cc(Cl)c2cccnc2c1O` (stereo not given), the growth in the experiment on SK-MEL-2 melanoma is 81.4%; in the experiment on EKVX NSCLC it was 26%; with SN12C renal, 38.1%; in the experiment on UO-31 renal it was 3.38% (active); in the experiment with TK-10 renal, 45.6%; in the experiment on ACHN renal it was 25.2%. For the same compound, the growth in the experiment on CAKI-1 renal is 1.43% (active); with A498 renal it was 81.1%; with CCRF-CEM leukemia it was 16.5%; in the experiment with MOLT-4 leukemia, 20.4%; with SR leukemia, 39.2%; with RPMI-8226 leukemia it was 27.9%. Moreover, the growth in the experiment with OVCAR-8 ovarian is 25.2%; with OVCAR-5 ovarian, 40.6%; with OVCAR-4 ovarian, 11.5%; in the experiment on SK-OV-3 ovarian it was 40.6%; with IGROV1 ovarian, 20.9%; with OVCAR-3 ovarian it was 10.8%. Moreover, the growth in the experiment on HS 578T breast was 79.7%; in the experiment with NCI/ADR-RES ovarian, 38.6%.
Regarding `O=C(/C=C/c1cccc(O)c1)c1ccc(O)cc1`, the growth is 107% with SK-MEL-2 melanoma; 98.4% in the experiment on EKVX NSCLC; 65.6% in the experiment with SN12C renal; 72.6% in the experiment with UO-31 renal; 98.3% with TK-10 renal; 75.1% in the experiment with ACHN renal. The growth in the experiment with CAKI-1 renal was 65.3%; in the experiment with A498 renal, 114%; in the experiment with CCRF-CEM leukemia, 37%; in the experiment with MOLT-4 leukemia, 91.7%; in the experiment on SR leukemia it was 13%; in the experiment on RPMI-8226 leukemia it was 18.7%. The growth in the experiment with OVCAR-8 ovarian was 83.7%; in the experiment with OVCAR-5 ovarian it was 91.4%; with OVCAR-4 ovarian, 96.2%; in the experiment on SK-OV-3 ovarian, 112%; with IGROV1 ovarian, 80.2%; in the experiment on OVCAR-3 ovarian, 14.3%. In addition, the growth in the experiment with HS 578T breast was 101%; in the experiment on NCI/ADR-RES ovarian, 71.4%.
On to `Oc1ccc(-c2nnc(SCc3ccc(O)c4ncccc34)n2-c2ccccc2)cc1`, for which the growth was 38.1% with SK-MEL-2 melanoma; 7.56% (active) with EKVX NSCLC; 18.7% with SN12C renal; -8.86% (active) in the experiment on UO-31 renal; 34.3% with TK-10 renal; 8.27% (active) with ACHN renal. In addition, the growth in the experiment on CAKI-1 renal was 16.1%; in the experiment on A498 renal it was 16%; with CCRF-CEM leukemia, 6.99% (active); in the experiment with MOLT-4 leukemia, 12.5%; in the experiment on SR leukemia, 37.3%; in the experiment with RPMI-8226 leukemia, 15.5%. Moreover, the growth is 10.1% with OVCAR-8 ovarian; 34.6% in the experiment with OVCAR-5 ovarian; 10.2% in the experiment with OVCAR-4 ovarian; 18.7% in the experiment on SK-OV-3 ovarian; 8.1% (active) with IGROV1 ovarian; 3.67% (active) in the experiment on OVCAR-3 ovarian. The growth was 39.8% in the experiment with HS 578T breast and 8.08% (active) in the experiment on NCI/ADR-RES ovarian.
On to `COc1ccc(-c2nn(-c3ccccc3)cc2/C=C/C(=O)c2ccc(NC(=O)CCCCCCC(=O)NO)cc2)cc1`, for which the growth in the experiment with SK-MEL-2 melanoma was 109%; in the experiment with EKVX NSCLC it was 97.2%; in the experiment on SN12C renal it was 92.7%; in the experiment on UO-31 renal, 93.7%; in the experiment on TK-10 renal, 107%; with ACHN renal it was 111%. The growth with CAKI-1 renal is 81.9%; in the experiment with A498 renal, 68.4%; with CCRF-CEM leukemia it was 92.5%; in the experiment with MOLT-4 leukemia, 70.3%; in the experiment with SR leukemia, 110%; in the experiment on RPMI-8226 leukemia, 115%. Also, the growth in the experiment on OVCAR-8 ovarian is 99.7%; in the experiment on OVCAR-5 ovarian, 108%; in the experiment on OVCAR-4 ovarian, 97.5%; in the experiment with SK-OV-3 ovarian, 91.7%; in the experiment on IGROV1 ovarian, 96.2%; in the experiment with OVCAR-3 ovarian it was 96.2%. Further, the growth in the experiment on HS 578T breast is 87.2%; in the experiment with NCI/ADR-RES ovarian, 97.8%.
